# Bioassay records from PubChem BioAssay.
# IL-1B inflam inh: qHTS for Inhibitors of Inflammasome Signaling: IL-1-beta AlphaLISA Primary Screen; AID 743279, 2014; THP-1 LPS/ATP IL-1B secretion, AlphaLISA, 16 h; active compounds read low; activity change, % at 57.5 µM; actives 4.7% (n = 360,000); in the data active = activity change below about -50%; inconclusive = mostly about -30% to -49%
#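 Secreted IL-1B measured by AlphaLISA bead assay after 16 h compound exposure of THP-1 cells; compounds (final up to 57.5 uM) added 1 h before LPS (250 ng/mL) and ATP (1.25 mM) stimulation; lower signal means less secretion.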
# HT1080 IDH1KD tx: qHTS for induction of synthetic lethality in tumor cells producing 2HG: qHTS for the HT-1080-IDH1KD cell line. Potency, µM (series often up to 46.1 µM), for inactives: at the top dose activity, negative = toxicity, hits mostly cytotoxic. actives 2% (n = 360,000). HT-1080 IDH1 knockdown viability, ATP luminescence, 48 h;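 note: potency is the fitted concentration of half-maximal effect; 0% = DMSO wells and -100% = cell-free medium wells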
#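 IDH1KD HT-1080 cells, 750/well, RPMI + 5% FBS; compound pinned after 2 h settling; 48 h, 37 °C; CellTiter-Glo luminescence; % activity normalised to DMSO and no-cell wells; curves fitted, classed by r2 and efficacy.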
# DT40 TDP1 no CPT: qHTS for Inhibitors of human tyrosyl-DNA phosphodiesterase 1 (TDP1): qHTS in cells in absence of CPT | actives 15% (n = 420,000) | DT40 Tdp1-/- hTDP1 cells, no CPT, ATP luminescence, 48 h | Potency, µM (series often up to 46.2 µM), without a hit: at the top dose activity change, negative = growth inhibition, usual class: inhibitors; note: potency is the fitted concentration of half-maximal effect; nearly all actives have a fitted effect of over 55% in size
#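 Stably hTDP1-transfected Tdp1-null chicken DT40 cells were treated with library compounds minus camptothecin and grown for at least 48 hr at 37 °C, after which cellular ATP was quantified by luminescence.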
# ELG1 repair inh: qHTS screen for small molecules that inhibit ELG1-dependent DNA repair in human embryonic kidney (HEK293T) cells expressing luciferase-tagged ELG1; Potency, µM (titrated, usually from 46.1 µM), for inactives: at the highest dose activity change, negative = inhibition, actives largely listed as inhibitors; HEK293T ELG1-luciferase reporter, luminescence, 16 h; DNA damage induced by 5-fluorouridine; actives 2.3% (n = 330,000); note: potency is the fitted concentration of half-maximal effect; nearly all actives have a fitted effect of over 55% in size
#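 Quantitative HTS, concentration-response format. 2,000 cells/well co-treated with 5-fluorouridine and compound, 16 hr in 5% CO2 at 37 °C; ONE-Glo luminescence read after 30 min.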
# DT40 TDP1 CPT: qHTS for Inhibitors of human tyrosyl-DNA phosphodiesterase 1 (TDP1): qHTS in cells in presence of CPT; chicken DT40 Tdp1-/-;hTDP1 cells + 20 nM CPT, ATP luminescence, 48 h; Potency, µM (doses to about 46.2 µM), for the others: at the top dose activity change, negative = growth inhibition, usual class: inhibitors; actives 12% (n = 420,000); note: potency is the fitted concentration of half-maximal effect; nearly all actives have a fitted effect of over 55% in size
#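 Cell growth measured by CellTiter-Glo luminescence after a minimum 48 h, 37 C compound exposure with 20 nM CPT in Tdp1-knockout DT40 cells stably expressing hTDP1, seeded 400/well; qHTS titration format.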
# HT1080NT lethal: qHTS for induction of synthetic lethality in tumor cells producing 2HG: qHTS for the HT-1080-NT fibrosarcoma cell line; HT-1080-NT fibrosarcoma viability, CellTiter-Glo ATP luminescence, 48 h; AID 686970, 2013; Potency, µM (titrated, usually from 46.1 µM), for inactives: at the highest dose activity, negative = less viability, hits mostly cytotoxic; actives 1.6% (n = 360,000);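 note: NT is the 2HG producing partner of a matched IDH1 knockdown line; potency is the fitted concentration of half-maximal effect; 0% = DMSO-treated cells and -100% = media-only wells without cells; nearly all actives have a fitted effect of over 55% in size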
#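 Toxicity toward the 2HG-producing NT line was scored as %Activity, normalised to DMSO and no-cell wells, from CellTiter-Glo luminescence after 48 hours' treatment.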
# * hit, by the source's call; ? = inconclusive; nt = not tested or not shown; ! = not active in a repeat; [ ] = dose if it differs, or a comment. Compounds with a hit are over-represented: about 19% of the library has one in this group of screens. Unless noted, calls come from the whole dose curve; as a rule, active = well fitted curve in the direction sought with a large enough effect; inconclusive = small, poorly fitted or top-dose-only effect, or another doubt; inactive = no such curve, though single readings can be large; an effect the other way counts as inactive or inconclusive. Unless noted, % is set by controls: 0 for no effect and ±100 for the full control effect.
SMILES,IL-1B inflam inh,HT1080 IDH1KD tx,DT40 TDP1 no CPT,ELG1 repair inh,DT40 TDP1 CPT,HT1080NT lethal
COC(=O)c1ccc(NC(=O)CSc2nccn2Cc2ccc(Cl)cc2)cc1,nt,nt,-28%,nt,?,nt
CCC(CC)NC(=O)C1CC(=O)N(CCc2ccc(F)cc2)C1 (stereo unspecified),-11,1%,-9%,-2%,-7%,0%
CCOC(=O)c1cccc(NC(=O)/C=C/c2ccc([N+](=O)[O-])cc2)c1,-22,-17%,8.2µM*,?,15µM*,-12%
COc1cccc(CC2(CO)CCCN(Cc3cn(C)c4ccccc34)C2)c1 (stereo unspecified),-12,-7%,23µM*,?,21µM*,-8%
CCN(CC)c1ccc(C(=O)NCc2nc3cccnc3n2Cc2ccc(C)cc2)cc1,nt,nt,15µM*,nt,18µM*,nt
COc1cccc(C(=O)OCC(=O)NCCNC(=O)COC(=O)c2cccc(OC)c2OC)c1OC,4,12%,-24%,1%,-14%,10%
COc1ccc(/C=C/C(=O)NC(=S)NNC(=O)c2cc(OC)c(OC)c(OC)c2)cc1OC,0,-18%,15µM*,?,?,-17%
Cc1cccn2c(=O)c3cc(C#N)c(=NC(=O)c4ccccc4)n(Cc4ccco4)c3nc12,-76*!,7%,18µM*,nt,18µM*,-2%
COc1ccc(C)cc1N(C(=O)c1ccc(F)cc1)c1nc2ccccc2s1,-16,-12%,16µM*,-13%,?,12%
CC(C)C[C@]1(c2ccccc2)ON(c2ccccc2C(F)(F)F)C1=O,-11,-15%,-14%,?,?,-2%
O=C(O)C(c1ccccc1)C(O)C1CCCC1 (stereo unspecified),17,12%,1%,nt,12%,13%
O=C1OC(=O)c2cc([N+](=O)[O-])ccc21,-54*,10%,-2%,?,3%,21%
Cc1ccc(-c2cc(-c3ccccc3)nc(N/N=C/c3cccnc3)n2)cc1,-18,?,?,nt,29µM*,?
O=C(c1ccccn1)N(Cc1ccco1)C1(C(=O)Nc2ccc(Br)cc2)CCCCC1,-2,-23%,23µM*,nt,16µM*,-13%
CCn1c2ccccc2c2cc(NC(=O)N3CCCCC3)ccc21,?,?,23µM*,nt,18µM*,-19%
CCCCN1C(=O)CCC(C(=O)O)C1c1ccc([N+](=O)[O-])cc1 (stereo unspecified),0,10%,18%,?,3%,14%
NS(=O)(=O)c1cccc(NC(=S)NC(=O)C23CC4CC(CC(C4)C2)C3)c1,-86*,11%,21µM*,11%,?,9%
O=C(NCCCN1CCCCCC1)c1ccc2c(Cl)c3c(nc2c1)CCCC3,-71*,?,-75%,-6%,-90%,-9%
CN(CC(=O)Nc1ccc(F)c(F)c1F)C(=O)c1nn(Cc2ccccc2)c(=O)c2ccccc12,-3,-4%,?,0%,0%,-4%
COc1ccc(CCNC(=O)CN(c2ccccc2)S(=O)(=O)N(C)C)cc1OC,nt,nt,-9%,nt,-12%,nt
Cc1ccc2nc(-c3ccc(N4CCOCC4)cc3)c(Nc3ccccc3C)n2c1,nt,nt,18µM*,nt,16µM*,nt
